Records with an inconclusive call do not appear. Calls of active or inactive are those of the source. The call rests on the fitted dose curve; in most records, active means well fitted curve in the direction sought with a large enough effect; inconclusive means small, poorly fitted or top-dose-only effect, or another doubt; inactive means no such curve, though single readings can be large; an effect the other way counts as inactive or inconclusive.

The nature of test [1]: qHTS of pediatric cancer cell lines to identify multiple opportunities for drug repurposing: Primary screen for LAN-5 cells (AID 1347100). Further: potency means the concentration at half of the fitted maximal effect. In outline:
(§1)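 Cells (500-1,000/well) in growth media were settled 5 h at 37 degrees C, then given compounds for 48 h. Viability was read as CellTiter-Glo luminescence. Primary runs used MIPE at 11 points (0.78 nM-46 µM) and NPC at 8 points (0.59 nM-46 µM); follow-ups used 11 points.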
For orientation: Quantitative high-throughput screening tests each substance at several concentrations.

The nature of test [2]: qHTS of pediatric cancer cell lines to identify multiple opportunities for drug repurposing: Primary screen for BT-12 cells (AID 1347101). Further: nearly all actives have a fitted effect of over 25% in size. Further: potency means the concentration at half of the fitted maximal effect. A digest of the protocol: (§2)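 Cells (500-1,000/well) rested 5 h, then received compounds for 48 h; metabolically active cells were measured by CellTiter-Glo luminescence. Final concentrations spanned up to 46 µM (MIPE, 11-point) or 0.59 nM-46 µM (NPC, 8-point) in primary screens, 11-point in follow-ups.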

Test [3] in a line: qHTS of pediatric cancer cell lines to identify multiple opportunities for drug repurposing: Primary screen for RD cells (AID 1347104). Further: nearly all actives have a fitted effect of over 55% in size. Further: potency means the concentration at half of the fitted maximal effect. In outline: (§3)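 Cells plated at 500-1,000/well in growth medium, compounds added after 5 h. MIPE tested at 11 points (from 0.78 nM), NPC at 8 points (from 0.59 nM). CellTiter-Glo luminescence after 48 h; concentration-response curves from primary screen.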

A short description of test [4]: qHTS of pediatric cancer cell lines to identify multiple opportunities for drug repurposing: Primary screen for MG 63 (6-TG R) cells (AID 1347105). Further: nearly all actives have a fitted effect of over 50% in size. A digest of the protocol:
as §3

The nature of test [5]: qHTS of pediatric cancer cell lines to identify multiple opportunities for drug repurposing: Primary screen for control Hh wild type fibroblast cells (AID 1347106).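 Further: series mostly up to about 46 µM; a drop in luminescence marks cytotoxicity and a rise apparent proliferation; nearly all actives have a fitted effect of over 55% in size.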 In outline:
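Viability after 48 h compound treatment at 37C, 500-1,000 cells/well, read as ATP luminescence with CellTiter-Glo. Primary screens used 11-point (MIPE, 0.78 nM-46 µM) or 8-point (NPC, 0.59 nM-46 µM) final concentrations; follow-up screens used 11-point dilutions.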

Test [6] can be described thus: qHTS of pediatric cancer cell lines to identify multiple opportunities for drug repurposing: Primary screen for Rh30 cells (AID 1347107). Further: nearly all actives have a fitted effect of over 75% in size. Further: potency means the concentration at half of the fitted maximal effect. A digest of the protocol: as §1
The nature of test [7]: qHTS of pediatric cancer cell lines to identify multiple opportunities for drug repurposing: Primary screen for Rh18 cells (AID 1347102). Further: nearly all actives have a fitted effect of over 65% in size. Further: potency means the concentration at half of the fitted maximal effect. A digest of the protocol: as §1
A short description of test [8]: qHTS of pediatric cancer cell lines to identify multiple opportunities for drug repurposing: Primary screen for OHS-50 cells (AID 1347103). Further: nearly all actives have a fitted effect of over 40% in size. Further: potency means the concentration at half of the fitted maximal effect. In outline:
as §2

The nature of test [9]: qHTS of pediatric cancer cell lines to identify multiple opportunities for drug repurposing: Primary screen for Rh41 cells (AID 1347108). Further: nearly all actives have a fitted effect of over 70% in size. Further: potency means the concentration at half of the fitted maximal effect. In outline: as §3
Test [10] is described as follows: qHTS of pediatric cancer cell lines to identify multiple opportunities for drug repurposing: Confirmatory screen for NB1643 cells (AID 1347109). Further: nearly all actives have a fitted effect of over 45% in size. Further: potency means the concentration at half of the fitted maximal effect. In outline:
as §1

Test [11] can be described thus: qHTS of pediatric cancer cell lines to identify multiple opportunities for drug repurposing: Confirmatory screen for A673 cells (AID 1347110).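 Further: cells exposed to compound for 48 h before the viability read; nearly all actives have a fitted effect of over 65% in size.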 Further: potency means the concentration at half of the fitted maximal effect. In outline:
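Forty-eight-hour viability assay. Follow-up compounds ran at 11-point dilutions; positive control bortezomib at 2.3 uM final, neutral control DMSO.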

Test [12] is described as follows: qHTS of pediatric cancer cell lines to identify multiple opportunities for drug repurposing: Confirmatory screen for SK-N-MC cells (AID 1347111).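 Further: potency means the concentration at half of the fitted maximal effect; cells exposed to compound for 48 h before the readout; nearly all actives have a fitted effect of over 70% in size.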 A digest of the protocol: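 Metabolically active cells were quantified by ATP-dependent luminescence (CellTiter-Glo, 15 min at room temperature) following 48 h treatment. Cells had been plated at 500-1,000 per well and settled for 5 h beforehand.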

Test [13] in a line: qHTS of pediatric cancer cell lines to identify multiple opportunities for drug repurposing: Confirmatory screen for LAN-5 cells (AID 1347113). Further: nearly all actives have a fitted effect of over 65% in size. Further: potency means the concentration at half of the fitted maximal effect. A digest of the protocol: as §1
The nature of test [14]: qHTS of pediatric cancer cell lines to identify multiple opportunities for drug repurposing: Confirmatory screen for BT-37 cells (AID 1347117). Further: nearly all actives have a fitted effect of over 55% in size. Further: potency means the concentration at half of the fitted maximal effect. In outline:
as §1

Test [15] in a line: qHTS of pediatric cancer cell lines to identify multiple opportunities for drug repurposing: Confirmatory screen for TC32 cells (AID 1347118).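 Further: potency means the concentration at half of the fitted maximal effect; cells exposed to compound for 48 h before the read; nearly all actives have a fitted effect of over 65% in size.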 A digest of the protocol:
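Luminescent CellTiter-Glo read-out of metabolically active TC32 cells after 48 h compound exposure. Primary: MIPE 11-point, 0.78 nM–46 µM; NPC 8-point, 0.59 nM–46 µM. Confirmatory: 11-point dilutions.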

Test [16] in a line: qHTS of pediatric cancer cell lines to identify multiple opportunities for drug repurposing: Confirmatory screen for BT-12 cells (AID 1347112). Further: nearly all actives have a fitted effect of over 55% in size. A digest of the protocol:
as §1

Test [17] in a line: qHTS of pediatric cancer cell lines to identify multiple opportunities for drug repurposing: Confirmatory screen for DAOY cells (AID 1347114). Further: nearly all actives have a fitted effect of over 65% in size. A digest of the protocol: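 Viability measured as metabolically active cells via CellTiter-Glo luminescence following 48 hours of compound exposure, 11-point dilutions in confirmatory testing. 500-1,000 cells/well plated 5 hours before dosing; controls were DMSO and 2.3 µM bortezomib.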

Test [18] is described as follows: qHTS of pediatric cancer cell lines to identify multiple opportunities for drug repurposing: Confirmatory screen for control Hh wild type fibroblast cells (AID 1347121). Further: nearly all actives have a fitted effect of over 70% in size. A digest of the protocol: as §1
Test [19] is described as follows: qHTS of pediatric cancer cell lines to identify multiple opportunities for drug repurposing: Confirmatory screen for U-2 OS cells (AID 1347122). Further: nearly all actives have a fitted effect of over 65% in size. A digest of the protocol: as §1

Take `Oc1ccc(C2=Cc3ccc(O)cc3OC2)cc1`: the Potency was 2.35 µM (active) in [1], 4.85 µM (active) in test [2], 5.26 µM (active) in test [3] and 11.8 µM (active) in test [6]. Further, the Potency entry in test [4] and in test [5] was “inactive” throughout.

For the compound `C=C1C(=O)OC2C=C(C)CCC=C(C)CCC12` (stereo not given), the Potency in [1] is 23.5 µM (active). The Potency entry in test [7], in test [8], in test [4] and in [5] was “inactive” throughout.

In the case of `O=C(OCC#CCSc1nnc(-c2cccc3ccccc23)o1)c1cc2ccccc2s1`, the Potency entry in test [1], in test [2], in test [8], in [3], in [4] and in test [5] was “inactive” each time. For the same compound, the Potency entry in test [6] and in test [9] was “inactive” throughout.

For `COc1ncc(-c2ccc3nccc(-c4ccnnc4)c3c2)cc1NS(=O)(=O)c1ccc(F)cc1F`, the Potency in [1] is 0.105 µM (active); in [7], 0.0372 µM (active); in [8], 0.001 µM (active); in test [3], 0.372 µM (active); in test [6] it was 1.48 µM (active); in test [10] it was 0.465 µM (active). Moreover, the Potency in test [11] was 0.208 µM (active); in test [12], 0.0329 µM (active); in test [13], 0.0737 µM (active); in test [14], 0.465 µM (active); in [15] it was 0.0369 µM (active). The Potency result in [5] is “inactive”.

Regarding `CCOC1OC(=O)C[C@H]1NC(=O)[C@@H]1CCCN1C(=O)[C@@H](NC(=O)c1ccc(N)c(Cl)c1)C(C)(C)C` (stereo not given in full), the Potency in [1] is 0.833 µM (active); in test [2] it was 1.37 µM (active); in [8], 1.22 µM (active). Besides, the Potency entry in test [4], in test [5] and in test [6] was “inactive” each time.

In the case of `c1cc(-c2sc(-c3ccncc3)c(-c3ccncc3)c2-c2ccncc2)ccn1`, the Potency result in test [1], in test [2], in test [8], in [4], in test [5] and in test [6] was “inactive” throughout.

With `C[C@]12CC[C@@H]3c4ccc(O)cc4CC[C@H]3[C@H]1C[C@@H](O)[C@H]2O`, the Potency result in test [1], in test [7], in test [8], in test [3], in test [4] and in [5] was “inactive” throughout. Besides, the Potency result in [6] and in test [9] was “inactive” throughout.

For the compound `CC1(C)CCC[C@@]2(C)[C@@H]1CC[C@@]1(C)OC(=O)C[C@H]21`, the Potency result in test [1], in test [2], in test [3], in test [4], in [5] and in test [6] was “inactive” each time. The Potency result in [10], in test [11], in [16], in [13], in [17] and in test [14] was “inactive” each time. Further, the Potency result in [18] and in test [19] was “inactive” throughout. Further, in [12], the Potency was 26.1 µM (active).

Regarding `CC(=O)O[C@]1(C(C)=O)CC[C@H]2[C@@H]3C=C(Cl)C4=CC(=O)[C@@H]5C[C@@H]5[C@]4(C)[C@H]3CC[C@@]21C`, the Potency entry in [1], in test [4] and in test [5] was “inactive” each time. Further, the values for the Potency in [2], in test [8] and in test [9] were 12.3 µM (active), 34.7 µM (active) and 18.8 µM (active), respectively.

Regarding `CC(=O)N[C@@H](CS)C(=O)O`, the Potency result in test [1], in test [2], in test [8], in test [3], in test [4] and in [5] was “inactive” in each case. Also, the Potency result in test [6] and in [9] was “inactive” in each case.

Source of the values: PubChem BioAssay (NCATS).
